A word on the inhibition: it is the change of the read-out against control, counted positive when it falls.

Experimental findings from PubChem BioAssay AID778 (Sanford-Burnham Center for Chemical Genomics, 2007) are described below.

Hit rate of the full screen: of about 96,000 compounds, about 20,000 (21%) were called active. A selection follows. A number with no mark means an inactive call.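 Rule for the calls: active = CYP2C19 inhibition above a set limit at 5 µM in the primary screen (cut at about 50% in these data); inactive = the rest.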

This assay deals with Cytochrome P450 2C19 (Homo sapiens) (UniProt P33261). Briefly: blockers of cytochrome P450 2C19 activity – biochemical, luminescence, ADME assay, primary screen (AID 778).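 Note: plate controls were negative control wells for no effect and 2.5 mM tranylcypromine positive control for full effect.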 Conditions: CYP2C19 Supersomes, luciferin-H EGE luminescence, 30 min; at 5 µM; hits give high values.
Cytochrome P450 2C19 (Homo sapiens), sequence (P33261 whole entry, looked up): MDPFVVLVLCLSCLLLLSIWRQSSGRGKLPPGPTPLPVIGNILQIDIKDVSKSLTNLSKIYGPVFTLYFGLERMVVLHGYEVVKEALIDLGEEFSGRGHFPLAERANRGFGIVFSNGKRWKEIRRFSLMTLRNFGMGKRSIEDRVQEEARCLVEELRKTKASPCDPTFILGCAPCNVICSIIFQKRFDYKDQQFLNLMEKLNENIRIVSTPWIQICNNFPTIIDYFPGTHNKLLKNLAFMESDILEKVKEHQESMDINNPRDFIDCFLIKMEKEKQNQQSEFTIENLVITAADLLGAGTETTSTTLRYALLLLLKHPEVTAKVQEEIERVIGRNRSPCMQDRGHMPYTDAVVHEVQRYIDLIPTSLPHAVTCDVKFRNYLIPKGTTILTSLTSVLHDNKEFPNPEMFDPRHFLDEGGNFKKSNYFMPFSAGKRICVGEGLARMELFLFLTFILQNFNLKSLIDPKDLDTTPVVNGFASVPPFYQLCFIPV
As for `CCC(CC)C(=O)Nc1cc(C(=O)OC)cc(C(=O)OC)c1`, the inhibition was 1.1%. For `CC(C)C1C2=C(CC(C)(C)CC2=O)ON1c1ccccc1` (stereo not drawn), the inhibition was 34.7%. As to `CCOc1ccc(NC(=O)c2ccccc2NS(C)(=O)=O)cc1`, the inhibition is 16.2%. The figure for `O=C(NCC(F)(F)F)Nc1nnc(C(F)(F)F)s1` is -26%.

In the case of `CCCOc1ccc(NC(=O)C2CCCNC2=O)cc1` (stereo not drawn), the inhibition was 3.9%.

Regarding `C=CCn1c(SCC(=O)/C(C#N)=C(\C)N)nc2sc(C)c(C)c2c1=O`, the inhibition is 6.6%. In the case of `CCNC(=S)N1CCN(C(=O)c2ccco2)CC1`, the inhibition was 5.5%.

`CCOC(=O)c1ccc(-c2ccc(C(=O)Nc3cccnc3)o2)cc1`: the inhibition is 14.1%.

For the compound `Cc1nc2nc(CSc3nc4ccccc4s3)cc(=O)n2[nH]1`, the inhibition was -9.6%. The figure for `Cc1cc(SCC(=O)c2ccccc2)nc(SCC(=O)c2ccccc2)n1` is 53.4% (active); for `COc1ccc(C(=O)Oc2cc(/C=N/NS(=O)(=O)c3ccc(C)cc3)ccc2OC)cc1` it is 4.8%; for `COc1ccc(C)c(Cn2c(-c3nonc3N)nc3ccccc32)c1` it is 18.5%. Next, `Cc1noc(C)c1CSc1nnc2ccc3ccccc3n12`: 23.4%; `CCN(CC)S(=O)(=O)c1ccc2c3c(cccc13)C(=O)S2`: 81.1% (active). The figure for `CC1CCCCC1NC(=O)CSc1nnc(N)s1` (stereo not drawn) is 4%; for `C=C(C)Cn1c(N2CCN(CC)CC2)nc2c1c(=O)[nH]c(=O)n2C` it is -24.3%. Consider `O=c1cc(CO)oc(CN2CCC(Cc3ccccc3)CC2)c1O`, for which the inhibition was 15.2%. The figure for `Cc1ccc(N(Cc2ccc(C(=O)Nc3ccccc3C(=O)NCc3ccco3)cc2)S(C)(=O)=O)cc1C` is 87.7% (active); for `Cc1ccn2cc(C(=O)NC3CCN(Cc4ccccc4)CC3)nc2c1` it is 11.4%. Next, `S=c1[nH]nc(-c2ccco2)n1/N=C/c1ccc(Br)s1`: -11.6%. The figure for `O=C(c1cccc(C(=O)N2CCc3ccccc32)n1)N1CCc2ccccc21` is 12.3%; for `Cc1ccccc1NC(=S)Nc1cccc([N+](=O)[O-])c1` it is 46.2%. As for `O=C(CN1C(=O)CC(c2ccccc2)=Nc2ccccc21)NC1CCCCC1`, the inhibition was 52.2% (active). The figure for `O=C(Cn1cc2c(n1)CCCCC2)NCCN1CCOCC1` is -10.3%; for `COCCNC(=O)COc1ccccc1C` it is 2%; for `C=CCn1c(COc2cccc3cccnc23)nnc1SCC(=O)OC` it is 26.2%. The figure for `CCc1ccccc1NC(=O)CN(C)S(=O)(=O)c1ccc2c(c1)c(=O)n(C)c(=O)n2C` is 7.1%; for `O=C(CSc1nc2ccccc2o1)N1CCN(c2ccc(Cl)cc2)CC1` it is 4.3%; for `Cc1ccccc1C(=O)N1CCC(C(=O)Nc2ccc(S(=O)(=O)N(C)C(C)C)cc2)CC1` it is 25.1%. The figure for `Cc1cc(NCc2ccco2)n2c(nc3ccccc32)c1C#N` is 0.2%; for `CCCOc1ccccc1C1CC(=O)Nc2cc3c(cc21)OCO3` (stereo not drawn) it is 99.3% (active); for `CC12CCC(C(=O)N(CCC#N)CCC#N)(CC1=O)C2(C)C` (stereo not drawn) it is -14%. As to `CC(C)C(=O)N1CCN(CCN=CC2=C(O)CC(c3ccco3)CC2=O)CC1` (stereo not drawn), the inhibition is 2.8%. Next, `O=C(/C=C\NCC(=O)c1ccccc1)c1ccccc1`: 46.4%; `CCN(Cc1ccccc1)C(=O)CSc1nc(C)cc2c1C(=O)OC2`: 72.3% (active); `Cc1ccc(CCN2CC(C(=O)O)CC2=O)cc1` (stereo not drawn): -0.5%. The figure for `COc1ccc(CCN2CNc3c(c(=O)n(C)c(=O)n3C)C2)cc1OC` is -22.1%. Take `O=C(Nc1cc(=O)[nH]c2ncnn12)c1ccccc1Cl`: the inhibition is 2.2%. Regarding `c1ccc(Nc2nc(N3CCOCC3)c3ccccc3n2)cc1`, the inhibition is 55.6% (active). Next, `CCCc1nc2ccccc2c(=O)n1/N=C/c1ccc(O)c(O)c1`: 54.2% (active); `COc1ccccc1CCNC(=O)c1cnccn1`: 22.6%.

For `CC(C)N(c1ccccc1)c1ncnc(NCCC(=O)O)c1[N+](=O)[O-]`, the inhibition was 55% (active).

Turning to `COCC(C)NC(=O)c1ccc(-n2nc(C(F)(F)F)cc2-c2cccs2)cc1` (stereo not drawn), the inhibition is 12.4%.

As to `CCC1(C)N(O)C(C)(C)C(c2ccc(OC)cc2)=[N+]1[O-]` (stereo not drawn), the inhibition is -7.3%. Next, `Cc1ccc2c(C(=O)CN3CCCC3)c(C)[nH]c2c1`: 26.2%; `CC1OC2C(OC1C)N(S(C)(=O)=O)CCN2S(C)(=O)=O` (stereo not drawn): -4.8%; `CC(C)c1ccc(-c2nn[nH]n2)cc1`: 25.4%. Next, `c1ccc(Nc2n[nH]nc2-c2ccccc2)cc1`: 84.7% (active); `CCOc1ccc(NC(=O)Nc2ccc(N(C)C(C)=O)cc2)cc1`: -7.4%.

For the compound `Fc1ccc(-c2nnc(CSc3nnc(-c4ccc5c(c4)OCO5)o3)o2)cc1`, the inhibition was -7.5%. Next, `CCN1C(=O)/C(=C\N2CCN(c3cccc(Cl)c3)CC2)SC1=S`: 13%. In the case of `Cn1c(CC(=O)Nc2ccccc2)nnc1SCC(=O)c1ccccc1`, the inhibition was 33.2%.

Turning to `COC(=O)c1ccc(CSc2nncn2C)cc1`, the inhibition is 39.9%. The figure for `CCc1ccccc1N(CC(=O)N1CCN(c2ccccc2F)CC1)S(C)(=O)=O` is -6.6%. As for `Cc1ccc2nc(-c3ccccc3)cc(C(=O)O)c2c1`, the inhibition was -3.4%. As to `Cc1ccc(C(=O)N/C(=C/C=C/c2ccccc2)C(=O)NCc2ccco2)cc1`, the inhibition was 50.8% (active). Take `CCCCn1c(SCc2ncc(-c3ccccc3)o2)nc2cc(S(N)(=O)=O)ccc21`: the inhibition is 25%. Next, `C=CCNC(=O)CSc1nc2sc(C)c(C)c2c(=O)[nH]1`: 14.3%; `Cc1ccc(-c2nnn(CC(=O)N(CCO)C(C(=O)NC(C)(C)C)c3ccncc3)n2)cc1` (stereo not drawn): 74% (active); `O=C(NCc1cn2ccsc2n1)Nc1cccc(Cl)c1`: 13.3%. `CCCOc1cc(C)c(S(=O)(=O)n2nnc3ccccc32)cc1C`: the inhibition is -9.4%.

On to `CCOC(=O)c1cnc(SC)nc1Sc1ccc(Cl)cc1Cl`, for which the inhibition was 25.2%. The figure for `COc1ccc(C(=O)Nc2ccc(F)cc2F)cc1` is 12.1%; for `CC(C)OC(=O)CN1C(=O)c2ccccc2C1=O` it is 24%. The figure for `COc1ccc(CCNC(=O)CCn2c(=O)oc3ccccc32)cc1OC` is 1.4%. The figure for `Cc1ccc2[nH]c3c(=O)n(Cc4ccccn4)cnc3c2c1` is -0.8%; for `CCOc1ccc(CCNC(=O)C(CC)n2nc(C)n3c(cc4sccc43)c2=O)cc1OCC` (stereo not drawn) it is 57.8% (active); for `O=c1[nH]c(CSc2ncc(-c3ccc(F)cc3)n2Cc2ccco2)nc2ccccc12` it is 32%.

Consider `CC1(C)Oc2ccc3ccc(=O)oc3c2/C(=C/NCCO)C1=O`, for which the inhibition was -7.3%. In the case of `CCCC(=O)N1CCc2[nH]c3ccccc3c2C1`, the inhibition is 25.3%. For the compound `CCn1c(SCC(=O)c2ccc(Cl)s2)nnc1-c1cccs1`, the inhibition was 94.2% (active).

On to `O=C(CSc1nnc(-c2ccc(NS(=O)(=O)c3ccccc3)cc2)o1)NCC1CCCO1` (stereo not drawn), for which the inhibition is 46.1%. Next, `C=CCC(NCc1ccco1)c1ccc(OC)cc1` (stereo not drawn): -0.2%. Next, `Cc1nn(C(C)CC(=O)O)c(C)c1C` (stereo not drawn): 6.7%; `CCOC(=O)c1cc(NC(=O)c2cccnc2)cc(C(=O)OCC)c1`: 22.9%; `COc1ccc(/C=C(\NC(=O)c2ccc(OC)c(OC)c2)C(=O)NCCc2c[nH]c3ccccc23)cc1`: 35.2%. Next, `CS(=O)(=O)N(CC(=O)N1CCN(Cc2ccc3c(c2)OCO3)CC1)c1ccc2c(c1)OCO2`: -4.8%.

With `Cc1ccccc1-n1nnc2c(=O)oc3ccccc3c21`, the inhibition was 66.5% (active). `CCOC1CCCCC1NS(=O)(=O)c1ccc(Cl)cc1` (stereo not drawn): the inhibition was 69.5% (active).

As to `O=C(Nc1ccccc1)c1ccccc1NC(=O)C(F)(F)F`, the inhibition is 33.4%. Next, `CCOc1cc2[nH]c(=S)n(Cc3ccc(C(=O)NCCOC)cc3)c(=O)c2cc1OCC`: -10.8%; `COc1ccc(OCc2ccc(-c3nc4ccccc4c(=O)n3N)o2)cc1`: 51.4% (active). Turning to `CC(=O)c1sc(NC(=O)c2cccc3ccccc23)nc1C`, the inhibition is -21.9%. The figure for `COc1ccccc1N(C)S(=O)(=O)c1ccc(C(=O)N2CCC(C(N)=O)CC2)cc1` is 8.7%; for `CCC(C)NC(=O)c1c(N)n(/N=C/c2cccs2)c2nc3ccccc3nc12` (stereo not drawn) it is 13.8%. Regarding `CCN(C(=O)CSc1ncn[nH]1)c1cccc2ccccc12`, the inhibition was 63.2% (active). Take `CCN1C(=O)CS/C1=N\c1nccs1`: the inhibition was 19%. Next, `COc1ccc(OCC(=O)OCC(=O)Nc2ccc(S(=O)(=O)N3CCCCC3)cc2)cc1`: 21.1%; `CC(=O)Nc1cc2ccc(OC(C)=O)cc2oc1=O`: 8%; `O=C(CN(c1ccccc1)S(=O)(=O)c1ccc(Cl)cc1)Nc1ccccc1C(=O)N1CCCC1`: 86.7% (active). Next, `O=C(Nc1cccc(-c2nc3ncccc3o2)c1)c1ccco1`: 5.2%; `O=C(CSc1nnc(-c2cccnc2)n1Cc1ccco1)c1ccc(Cl)cc1`: 27.8%. The figure for `O=[N+]([O-])c1ccccc1OCCCCN1CCCCC1` is 1%.
